GDH-TPI counter-1 – GDH-TPI coupled enzyme inhibition counter-screen; GDH-TPI coupled enzyme counterscreen, NADH absorbance; inhibition, % at 4.8 µM; 1.2% of 360,000 active; in the data active = inhibition above about 30%;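 also: 0% = DMSO wells and 100% = wells lacking the enzyme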
BJeLR lethal – BJeLR cell viability loss; BJeLR (HRASV12) viability, CellTiter-Glo ATP luminescence, 48 h; AID 1554; 0.17% of 300,000 active; inhibition, % (concentration not given with the values); in the data active = inhibition above about 50%
FBA Mtb inh – Mtb fructose-bisphosphate aldolase inhibition. P9WQA3. purified M. tuberculosis FBA, fluorescence read-out. inhibition, % at 1 µM. 2.3% of 360,000 active;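 also: 0% = vehicle and 100% = reference inhibitor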
PrPC surface inh – reduces human prion protein on the cell surface; P04156; cell surface PrPC, TR-FRET read-out; inhibition, % at 13.8 µM; 0.43% of 370,000 active; AID 720596; in the data active = inhibition above about 24%; also: 0% = median of the test wells and 100% = reference compound wells
RecA splice inh – blocks M. tuberculosis RecA intein splicing. P9WHJ3. cell-free RecA intein splicing, fluorescence. inhibition, % (test concentration not listed). 0.75% of 290,000 active. AID 2221; in the data active = inhibition above about 30%;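 also: 0% = vehicle wells and 100% = reference inhibitor control wells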
Target sequence (P9WHJ3 whole entry, looked up, canonical isoform): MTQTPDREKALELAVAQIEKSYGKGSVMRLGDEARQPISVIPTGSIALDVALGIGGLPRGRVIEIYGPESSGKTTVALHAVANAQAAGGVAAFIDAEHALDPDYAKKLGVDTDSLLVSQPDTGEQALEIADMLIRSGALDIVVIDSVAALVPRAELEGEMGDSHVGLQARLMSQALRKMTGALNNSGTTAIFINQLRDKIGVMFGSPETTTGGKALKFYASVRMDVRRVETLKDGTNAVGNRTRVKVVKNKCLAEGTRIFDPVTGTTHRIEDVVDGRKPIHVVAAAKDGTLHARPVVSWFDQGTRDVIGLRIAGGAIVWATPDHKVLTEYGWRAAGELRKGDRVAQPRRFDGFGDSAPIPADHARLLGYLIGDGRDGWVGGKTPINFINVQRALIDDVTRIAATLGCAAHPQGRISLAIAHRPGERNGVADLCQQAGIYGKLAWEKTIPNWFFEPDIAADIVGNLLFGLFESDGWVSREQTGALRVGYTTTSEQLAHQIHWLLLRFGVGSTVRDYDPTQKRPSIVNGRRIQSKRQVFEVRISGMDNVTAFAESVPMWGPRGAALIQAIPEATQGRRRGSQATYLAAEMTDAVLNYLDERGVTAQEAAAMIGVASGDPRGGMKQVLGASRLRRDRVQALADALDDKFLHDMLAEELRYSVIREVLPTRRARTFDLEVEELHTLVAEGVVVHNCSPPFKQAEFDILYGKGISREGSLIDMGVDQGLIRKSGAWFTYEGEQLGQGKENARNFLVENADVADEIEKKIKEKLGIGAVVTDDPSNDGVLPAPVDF
Mtb FBA inh conf – confirmation of M. tuberculosis fructose-bisphosphate aldolase inhibitors. shares compounds with FBA Mtb inh. AID 651616. purified M. tuberculosis FBA, fluorescence read-out. 78% of 5,600 active. inhibition, % at 1 µM;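 also: 0% = vehicle wells and 100% = reference inhibitor wells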
GDH-TPI counter-2 – counter-screen for M. tuberculosis FBA inhibitors: GDH-TPI coupled enzyme inhibition; shares compounds with FBA Mtb inh; GDH-TPI coupled enzyme counterscreen, fluorescence; inhibition, % at 1 µM; 81% of 5,600 active; in the data active = inhibition above about 10%
An asterisk follows results filed as active. This is a sample that favours compounds with a hit; in the whole collection about 4.2% have one here. Rule as the data show it, unless noted: active = inhibition above about 27%; inactive = the rest.

What do the screens show for `Nc1cccnc1S(=O)(=O)c1ccccc1`?
GDH-TPI counter-1: -10.7; BJeLR lethal: 0.0; FBA Mtb inh: 6.4; PrPC surface inh: 6.4; RecA splice inh: 1.4

Results for O=C(O)C1CCN(c2ccc(S(=O)(=O)N3CCC(C(=O)O)CC3)cc2[N+](=O)[O-])CC1 ?
GDH-TPI counter-1: -0.3; BJeLR lethal: 11.0; FBA Mtb inh: -3.1; PrPC surface inh: -5.0; RecA splice inh: -0.5

Results for O=C(Cn1c(=O)c2cccn2c2cccnc21)NCCCN1CCN(c2ccccc2)CC1 ?
PrPC surface inh: -5.7

What do the screens show for `COC(=O)[C@H](CC(C)C)N1Cc2nnn(CC3CCCCC3)c2-c2cc(F)ccc2S1(=O)=O`?
PrPC surface inh: -0.4

What do the screens show for `Cc1cc(-c2ccccc2)[nH]c(=O)c1C#N`?
GDH-TPI counter-1: 27.4; BJeLR lethal: 7.1; FBA Mtb inh: 68.9*; PrPC surface inh: 6.9; RecA splice inh: -7.7; Mtb FBA inh conf: 66.9*; GDH-TPI counter-2: 51.7*

What do the screens show for `COC(=O)[C@]12C[C@H](CC(=O)N3CCCC3)C(=O)N(Cc3ccc4c(c3)OCO4)C1=C[C@H](COCc1ccccc1)O[C@@H]2C`?
PrPC surface inh: -9.6

What do the screens show for `O=C(CNc1ccccc1C(=O)O)c1ccccc1`?
GDH-TPI counter-1: 2.2; BJeLR lethal: -1.2; FBA Mtb inh: 27.7*; PrPC surface inh: 0.9; RecA splice inh: -0.1; Mtb FBA inh conf: 34.0*; GDH-TPI counter-2: 32.1*

How did Cc1ccc2nc3c(cc(C(=O)NC4CCCCC4)c(=N)n3C3CCCCC3)c(=O)n2c1 do in these assays?
GDH-TPI counter-1: -4.0; BJeLR lethal: 3.2; FBA Mtb inh: 71.0*; PrPC surface inh: -17.1; RecA splice inh: inactive; Mtb FBA inh conf: 121.3*; GDH-TPI counter-2: 84.8*

What do the screens show for `O=S1(=O)CCC(N(N=Cc2ccco2)c2ccccc2)C1` (stereo unspecified)?
PrPC surface inh: 19.4

Results for CC(=O)Oc1c(-c2ccc(Br)o2)oc2ccccc2c1=O ?
GDH-TPI counter-1: 30.0; BJeLR lethal: -5.4; FBA Mtb inh: 78.7*; PrPC surface inh: 0.3; RecA splice inh: -62.4; Mtb FBA inh conf: 46.9*; GDH-TPI counter-2: 40.9*

What do the screens show for `N#Cc1ccc(-c2cccs2)nc1SCc1cccnc1`?
GDH-TPI counter-1: -1.5; BJeLR lethal: 51.4*; FBA Mtb inh: 34.5*; PrPC surface inh: 15.2; RecA splice inh: 2.4; Mtb FBA inh conf: 12.4; GDH-TPI counter-2: -5.0

Results for Cc1ccccc1N1C(=O)C(Cl)=C(N2CCCCCC2)C1=O ?
GDH-TPI counter-1: -1.9; BJeLR lethal: -5.5; FBA Mtb inh: -7.0; PrPC surface inh: -10.2; RecA splice inh: 8.2

How did CN1CCN(Cc2c(O)ccc3c(-c4ccccc4)cc(=O)oc23)CC1 do in these assays?
GDH-TPI counter-1: 10.6; BJeLR lethal: 0.2; FBA Mtb inh: 3.2; PrPC surface inh: -9.3; RecA splice inh: -44.8

How did N#CC(Cc1cccs1)c1nc2ccccc2[nH]1 (stereo unspecified) do in these assays?
GDH-TPI counter-1: -2.6; FBA Mtb inh: 3.5; PrPC surface inh: 7.3

Results for Nc1ccccc1C(=O)OCC(=O)N1CCc2ccccc21 ?
GDH-TPI counter-1: 1.5; BJeLR lethal: 5.4; FBA Mtb inh: 34.5*; PrPC surface inh: 3.9; RecA splice inh: -1.0; Mtb FBA inh conf: 59.2*; GDH-TPI counter-2: 43.5*

Results for O=C(Nc1ncn[nH]1)c1ccccc1O ?
GDH-TPI counter-1: 1.2; BJeLR lethal: 6.1; FBA Mtb inh: 55.7*; PrPC surface inh: -5.6; RecA splice inh: -0.3; Mtb FBA inh conf: active; GDH-TPI counter-2: active

What do the screens show for `COc1ccc(S[C@]2(C(=O)N3CCOCC3)CC(=O)N(C(=O)c3ccccc3)[C@@H]2c2ccc(OC)cc2)cc1`?
PrPC surface inh: -6.4

What do the screens show for `O=C(NCC1CCCO1)c1ccc2c(c1)N(Cc1ccccc1)C(=O)CS2=O` (stereo unspecified)?
GDH-TPI counter-1: 2.4; BJeLR lethal: 6.2; FBA Mtb inh: 0.4; PrPC surface inh: 2.6; RecA splice inh: 1.3

What do the screens show for `COc1ccc2c(c1)c(=O)oc1cc(OCC(=O)N3CCC(C)CC3)ccc12`?
GDH-TPI counter-1: 18.3; BJeLR lethal: -4.2; FBA Mtb inh: 20.8; RecA splice inh: -3.6

What do the screens show for `COC(=O)C[C@H]1CC[C@H]2[C@H](COc3ccc(NC(=O)Nc4ccccc4F)cc3C(=O)N2C)O1`?
PrPC surface inh: 6.8

What do the screens show for `COc1ccc(-c2cc(C(=O)NCCN3CCOCC3)c3ccccc3n2)cc1`?
GDH-TPI counter-1: 17.7; BJeLR lethal: 31.4; FBA Mtb inh: 47.0*; PrPC surface inh: -15.6; RecA splice inh: -0.4; Mtb FBA inh conf: 81.1*; GDH-TPI counter-2: 93.1*

Results for CCCCc1cc(=O)oc2cc(C)cc(OC(C)C(=O)NCC3CCC(C(=O)O)CC3)c12 (stereo unspecified) ?
GDH-TPI counter-1: 6.9; BJeLR lethal: -1.6; FBA Mtb inh: 79.0*; PrPC surface inh: -4.4; Mtb FBA inh conf: 1.0; GDH-TPI counter-2: -5.0

What do the screens show for `CC(=O)N1CCN(S(=O)(=O)c2ccc3c(c2)oc(=O)n3C)CC1`?
PrPC surface inh: -0.2

What do the screens show for `COc1ccc(CN2CCC(CNC(=O)NC3CCC(C)CC3)CC2)cc1` (stereo unspecified)?
PrPC surface inh: -10.3

What do the screens show for `Cc1cc(=O)oc2cc(NC(=O)COc3cccc(C(F)(F)F)c3)ccc12`?
GDH-TPI counter-1: 15.7; FBA Mtb inh: 41.5*; PrPC surface inh: 2.9; Mtb FBA inh conf: 70.6*; GDH-TPI counter-2: 49.7*

Results for CCCCOC(=O)COc1cc(C)cc2oc(=O)c3c(c12)CCC3 ?
GDH-TPI counter-1: 0.5; BJeLR lethal: 6.4; FBA Mtb inh: 8.2; PrPC surface inh: 2.2; RecA splice inh: -1.3

Results for O=C(Nc1ccc(-c2nc3ccccc3[nH]2)cc1)c1ccccc1NS(=O)(=O)c1ccc(F)cc1 ?
GDH-TPI counter-1: 31.4*; BJeLR lethal: -13.2; FBA Mtb inh: 86.6*; PrPC surface inh: 7.0; RecA splice inh: 24.6; Mtb FBA inh conf: active; GDH-TPI counter-2: active

What do the screens show for `C/C(=N\NC(=O)c1ccc2c(c1)OCO2)c1cccnc1`?
GDH-TPI counter-1: 4.6; BJeLR lethal: 3.1; FBA Mtb inh: -3.7; PrPC surface inh: 5.7; RecA splice inh: -3.7

Results for COC(=O)c1cc2c(=O)c3ccccc3oc2nc1C ?
GDH-TPI counter-1: -5.1; BJeLR lethal: -1.3; FBA Mtb inh: 2.0; PrPC surface inh: -5.7; RecA splice inh: -0.2

How did COCc1cc(=O)n2[nH]c(-c3cccs3)cc2n1 do in these assays?
GDH-TPI counter-1: -6.9; BJeLR lethal: -8.2; FBA Mtb inh: 30.1*; PrPC surface inh: 14.0; RecA splice inh: 0.4; Mtb FBA inh conf: 64.9*; GDH-TPI counter-2: 65.8*

What do the screens show for `CCCCOc1ccc(C(=O)NCCc2cccs2)cc1`?
GDH-TPI counter-1: 1.9; BJeLR lethal: -3.3; FBA Mtb inh: -2.2; RecA splice inh: -1.0
